# Assay outcomes: PubChem BioAssay, National Center for Advancing Translational Sciences (NCATS)
# Hsp90 Hop PPI: changes Hsp90-Hop TPR2A binding signal, up or down | AlphaScreen TPR2A-His6 binding biotin-Hsp90 C-terminal peptide | Potency, µM (top dose mostly 57 µM), inactives show top-dose activity change, negative = inhibition | hit rate 0.44% among 71,000 | AID 595; active means well fitted curve in either direction with a large enough effect; inconclusive means small, poorly fitted or top-dose-only effect, or another doubt; further: on the % scale 0 is the no-effect control and ±100 the full control effect
# Casp1 inh: allosteric or competitive inhibitors of human caspase-1. Caspase-1 enzyme, Ac-WEHD-AFC fluorogenic rate. Potency, µM (top dose mostly 57.5 µM), without a hit: at the highest dose activity change, negative = inhibition, usual class: inhibitors. hit rate 0.03% among 75,000. AID 900;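 further: plate controls were vehicle for no effect and no substrate for full effect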
# ALOX15 inhib: 15-hLO (ALOX15) enzyme inhibition; hit rate 1.4% among 74,000; P16050; purified 15hLO-1, xylenol orange hydroperoxide absorbance; Potency, µM (doses to about 57.1 µM), for inactives: at the top dose activity change, negative = inhibition, actives largely listed as inhibitors; further: on the % scale 0 is the no-effect control and ±100 the full control effect; nearly all actives have a fitted effect of over 55% in size
#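 Purified human 15hLO-1 (40 nM final) in 25 mM Hepes pH 7.5, 0.01% Triton X-100 was preincubated with compound 15 min at room temperature, then reacted 6 min with 50 uM arachidonic acid; hydroperoxide detected by Fe-XO, 573/405 nm absorbance ratio.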
# Caspase-7 inhib: allosteric or competitive inhibitors of human caspase-7; Potency, µM (titrated, usually from 57.5 µM), inactives show at the top dose activity change, negative = inhibition, hits mostly inhibitors; AID 889; recombinant caspase-7, Ac-DEVD-AFC fluorescence rate; hit rate 0.02% among 75,000; P55210; active means well fitted inhibition curve with a large enough effect in the main read-out, with a control signal flat, not every such curve was filed as active; inconclusive means small, poorly fitted or top-dose-only effect, or a change in a side signal; further: % of control where 0% means no effect
# Tau filament bind: binders of human tau filaments; P10636; recombinant tau filaments, thioflavin S fluorescence, 15 h; filaments grown with octadecylsulfate alongside compound; Potency, µM (doses to about 57.1 µM), inactives show at the top dose activity change, negative = inhibition; hit rate 2% among 71,000; AID 596;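 further: on the % scale 0 is the no-effect control and ±100 the full control effect; actives lower thioflavin S fluorescence by blocking filaments or displacing dye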
#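 ThS-based fibril read: tau 1 uM final, inducer ODS 30 uM final, 37 C for 15 h, ex 450/em 510 nm.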
# 15-hLO-2 inh: inhibitors of human 15-lipoxygenase 2 (ALOX15B). O15296. purified 15hLO-2, xylenol orange hydroperoxide absorbance. Potency, µM (highest dose often 57.1 µM), for inactives: top-dose activity change, negative = inhibition, actives largely listed as inhibitors. hit rate 0.56% among 110,000; further: on the % scale 0 is the no-effect control and ±100 the full control effect; nearly all actives have a fitted effect of over 60% in size
#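 Purified human 15hLO-2 (50 nM final) preincubated with compounds 15 min at room temperature in 25 mM Hepes pH 7.5, 0.01% Triton X-100, then 45 uM arachidonic acid added for 90 min; hydroperoxide detected via ferrous/xylenol orange, 573/405 nm absorbance ratio.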
# Starred values were filed as active, the others as inactive; ? = inconclusive; . = no result given; [ ] = dose if it differs, or a comment. The list is not random: actives were taken first. Their share in the collection is about 2.4%. Unless noted, the call rests on the fitted dose curve; in most records, active means well fitted curve in the direction sought with a large enough effect; inconclusive means small, poorly fitted or top-dose-only effect, or another doubt; inactive means no such curve, though single readings can be large; an effect the other way counts as inactive or inconclusive. Potency means the concentration at half of the fitted maximal effect.
SMILES,Hsp90 Hop PPI,Casp1 inh,ALOX15 inhib,Caspase-7 inhib,Tau filament bind,15-hLO-2 inh
O=C(O)c1cccc(NC(=O)C2C3C=CC(C3)C2C(=O)O)c1 (stereo not drawn),.,.,.,.,.,-9.2%
Cc1ccc(C(=O)Nc2cccc(C(=O)N3CCOCC3)c2)cc1,.,.,.,.,.,1.6%
S=c1ccss1,.,-4.9%,7.94µM*,-7.8%,.,?
Cc1ccc(C2NC(=O)NC3=C2CCc2ccccc23)cc1 (stereo not drawn),0.4%,.,-25.1%,?,20µM*,?
O=C(c1cc2nc(-c3ccco3)cc(C(F)(F)F)n2n1)N1CCCCCC1,5.1%,.,?,?,12.6µM*,-4.0%
CC(C)CCNC(=O)c1cnn2c(C(F)(F)F)cc(-c3ccco3)nc12,0.3%,.,?,?,15.8µM*,-26.2%
O=C(Cn1nnc2ccccc21)C1CC1,2.9%,0.1%,2.1%,-0.5%,1.3%,-8.5%
CN(C)CCN1C(=O)c2oc3ccccc3c(=O)c2C1c1ccc(F)cc1 (stereo not drawn),-2.4%,-3.2%,-2.1%,-2.0%,-22.6%,7.5%
CCN(CC)c1ccc(NC(=O)C2CC3CCC2C3)cc1 (stereo not drawn),-29.4%,-1.9%,-23.0%,-1.3%,25.1µM*,?
CCOC(=O)C1=C(CNCc2ccccc2Cl)NC(=O)NC1c1ccc2c(c1)OCO2 (stereo not drawn),-11.7%,-1.7%,-22.8%,-4.1%,15.8µM*,5.3%
COc1ccccc1-c1coc2c(CN3CCN(C)CC3)c(O)ccc2c1=O,-1.0%,-3.3%,1.6%,-2.0%,0.7%,1.8%
c1cncc(-c2csc(NCc3ccco3)n2)c1,.,0.1%,-9.6%,-0.8%,.,4.6%
COc1ccc(NC(=O)c2oc3ccccc3c2NC(=O)C(C)(C)C)cc1,5.5%,-3.8%,-3.2%,-2.8%,12.6µM*,-1.6%
O=C(Nc1ccc(N2CCN(C(=O)c3ccco3)CC2)cc1)c1ccc2c(c1)OCO2,-6.0%,0.5%,-6.7%,-4.0%,1.0%,.
CCc1[nH]nc2c1C1(C(=O)N(Cc3ccccc3)c3ccccc31)C(C#N)=C(N)O2 (stereo not drawn),-11.4%,2.2%,-8.4%,-0.2%,-7.7%,-4.9%
Cn1c(CN2CCCC2)nc2cc(NC(=O)COc3ccc(Cl)cc3)ccc21,-2.5%,-1.9%,16.8%,-0.6%,56.1%,4.9%
COC(=O)c1c(C)n(-c2ccc(OC)cc2)c2ccc(O)cc12,-17.7%,1.5%,7.94µM*,-0.2%,119.3%,?
CCN(CC)CCCn1c(-c2ccccc2)nc2c(NCc3ccccc3)nc(C)nc21,-0.9%,-2.4%,2.2%,0.1%,37.4%,55.3%
Cc1nc(C)c(C(=O)Nc2nc3c(C)cccc3s2)o1,-9.9%,-5.7%,?,-12.0%,31.6µM*,-27.3%
CC(CC1C(C#N)=C(N)SC(N)=C1C#N)c1ccccc1 (stereo not drawn),-1.5%,-3.7%,15.8µM*,-4.5%,-6.2%,20µM*
Cn1c(=O)c(C(=O)CN2CCCc3ccccc32)c(N)n(Cc2ccccc2)c1=O,?,-9.8%,?,-5.6%,25.1µM*,9.6%
Cc1ccc(S(=O)(=O)NNc2nc3ccccc3nc2C(F)(F)F)cc1,.,.,.,.,.,7.94µM*
O=C(C1COc2ccccc2O1)N1CCc2ccccc21 (stereo not drawn),4.3%,-5.3%,15.8µM*,-16.0%,-6.2%,-21.4%
CN1C(=S)SC(/[N+]([O-])=C\c2ccco2)C1(C)C (stereo not drawn),-5.5%,-0.7%,0.5%,-0.3%,-5.4%,-11.5%
Cc1ccc(C)n1NC(=O)c1cccs1,-17.6%,2.1%,15.8µM*,-0.1%,-23.4%,-11.8%
SMILES,Hsp90 Hop PPI,Casp1 inh,ALOX15 inhib,Caspase-7 inhib,Tau filament bind,15-hLO-2 inh
CCC(=O)Nc1ccc2nc(C)n(CC(=O)Nc3ccccc3)c(=O)c2c1,-2.8%,-0.7%,2.4%,-2.5%,12.6µM*,-1.4%
Nc1c(C(=O)NCc2ccccc2)sc2nc(N3CCOCC3)c3c(c12)CCCC3,.,.,.,.,.,-24.4%
COC1(C)CCC2OC2(C)CCC2C1CC2(C)C (stereo not drawn),.,2.4%,-11.9%,0.4%,.,2.9%
CC(C)NCC(O)Cn1c2c(c3ccccc31)CCc1c-2cnn1-c1ccccc1 (stereo not drawn),-15.2%,-1.8%,12.6µM*,-6.2%,?,-5.3%
COc1ccc(C(C(O)C(=O)c2c[nH]c3ccccc23)N2CCN(c3ccc(OC)cc3)CC2)cc1 (stereo not drawn),-25.3%,-4.6%,-17.6%,-3.4%,12.6µM*,11.3%
Cc1cccc(NC(=O)C2CCN(S(=O)(=O)c3cccc4nsnc34)CC2)n1,-6.0%,-2.0%,-12.3%,1.6%,-84.1%,-9.2%
NC(=O)CN1CCN(c2ccccc2F)CC1,.,0.2%,-0.2%,-2.0%,.,-3.9%
CCOc1cccc(C=Nc2cc(C)cc(C)c2O)c1O,-6.9%,?,10µM*,-3.8%,?,12.6%
COC(=O)c1c(NC(=O)c2nc3ccccc3s2)sc2c1CCN(C(C)=O)C2,0.6%,?,-1.4%,?,?,-21.9%
CCOC(=O)C1=C(C)NC2=C(C(=O)c3ccccc32)C1c1cccnc1 (stereo not drawn),-8.8%,-0.1%,0.9%,-1.3%,3.16µM*,5.7%
O=c1oc2c3c4c(cc2s1)CCCN4CCC3,-28.3%,-3.4%,?,-14.0%,25.1µM*,?
COc1ccccc1N1C(=O)c2ccccc2NC1c1ccncc1 (stereo not drawn),-2.9%,-4.8%,20µM*,-4.1%,-4.0%,-0.9%
Cc1ccc2c(c1)NC(=O)C(CC(=O)Nc1ccc(CN3CCC(C)CC3)cc1)O2 (stereo not drawn),-3.9%,2.2%,-0.8%,-3.2%,36.9%,10.1%
CNC(=O)c1c(NC(=O)c2nc3ccccc3s2)sc2c1CCC2,-0.4%,.,-1.1%,?,0.631µM*,19.7%
COC(=O)[C@@H]1CC[C@H](C)[C@@H](c2ccc(C)cc2)N1C(=O)c1ccc(/C=N\O[C@@H](C)CN2CCCCc3nc(C)c(C)cc32)cc1,.,-1.7%[11.5 µM],-4.8%[11.4 µM],1.1%[11.5 µM],.,.
CCOC(=O)c1cccc(NC(=O)c2cnc3ccccc3n2)c1,1.2%,-2.3%,-5.4%,0.0%,25.1µM*,7.0%
CCOC(=O)C1=C(CN2CCC(C)CC2)NC(=O)NC1c1ccc(Cl)cc1 (stereo not drawn),-8.3%,-1.7%,-9.9%,1.0%,15.8µM*,16.9%
CCCCn1c(NCc2ccccn2)nc2ccccc21,?,-0.4%,30.6%,0.6%,5.1%,38.6%
Cc1cc(Cl)ccc1OCCCC(=O)N1CCN(C(=O)c2ccco2)CC1,-2.7%,-0.5%,-6.8%,0.1%,13.7%,-3.0%
CCOC(=O)C1=C(C)NC(=O)NC1c1ccc(F)cc1 (stereo not drawn),-0.3%,-1.2%,-7.4%,-2.6%,0.9%,.
O=C(O)CCCN1C(=O)/C(=C/c2ccc(-c3nc4ccccc4s3)o2)SC1=S,.,.,.,.,.,15.8µM*
CSC1=C(C#N)C(c2cccc(Br)c2)CC(=O)N1 (stereo not drawn),0.2%,1.0%,-17.2%,-1.1%,-2.4%,.
CCOC(=O)c1sc(-c2ccc(Br)cc2)cc1N,.,.,.,.,.,-5.4%
COc1ccc(/C=N/c2c(-c3ccco3)nc3ccccn23)cc1OC,.,.,.,.,.,-13.9%
COc1ccc2nc(NC(=O)C3CCN(S(=O)(=O)c4cccc5nsnc45)CC3)sc2c1,-17.9%,-1.3%,-15.3%,-2.1%,12.6µM*,-8.0%
CC1Cc2ccccc2N1C(=O)Cn1c(=O)oc2cc(S(=O)(=O)NC3CCCC3)ccc21 (stereo not drawn),-0.2%,-4.5%,-6.1%,-1.4%,41.3%,-2.2%
